14 molecules from PubChem BioAssay (NCI) can be followed below.

This is part of a sample that, as a whole, favours compounds with a hit. Of some 83,000 tested, about 20% had one in any assay.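 Assay: single dose, 48 h. Readout: percent growth (0 = no net growth; negative = cell death). Active: <10.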 A number with no mark means an inactive call. Activity calls are given as the source filed them.

Common to all, as to assay: NCI-60 one-dose screen, 48 h (100 = growth as untreated, 0 = no growth, -100 = all killed)
Holding throughout (details): 10 µM unless noted

Experiment [1] has as its system BT-549 breast.
The test system of experiment [2] is MDA-MB-435 melanoma.
For experiment [3], the system named is SW-620 colon.
In experiment [4] the test system is MCF7 breast.
Experiment [5] concerns HCT-116 colon.
Experiment [6] concerns HCC-2998 colon.
Experiment [7] relates to KM12 colon.
Experiment [8] relates to T-47D breast.

In the case of `CC(=O)OCC(=O)[C@@]1(O)CC[C@H]2[C@@H]3CC(=C(Br)Br)C4=CC(=O)CC[C@]4(C)[C@H]3C(=O)C[C@@]21C`, the growth in experiment [1] was 73.5%; in experiment [2], 100%; in experiment [3], 95.3%; in experiment [4], 84.4%; in experiment [5], 68.3%; in experiment [6] it was 95.8%.
With `CCN(CCNc1cc(OC)cc2cccnc12)CCc1ccccc1`, the growth in experiment [1] is 87.6%; in experiment [2] it was 104%; in experiment [3], 70.7%; in experiment [4], 0.943% (active); in experiment [5], 59.8%; in experiment [6], 88.5%. Besides, the growth in experiment [7] was 85.6%.
On to `O=C(Nc1ccc(F)cc1)c1c(NC(=O)C(F)(F)F)sc2c1CCCCC2`, for which the growth in experiment [1] is -2.41% (active); in experiment [2] it was 3.22% (active); in experiment [3], 11.6%; in experiment [4], 3.61% (active); in experiment [5], 1.79% (active); in experiment [6] it was 10.1%. The growth in experiment [7] is 2.08% (active).
Take `COc1ccc(CNCCN2C(=O)c3ccc4c5c(ccc(c35)C2=O)C(=O)N(CCNCc2ccc(OC)cc2)C4=O)cc1`: the growth in experiment [8] was -19% (active); in experiment [2] it was -71.4% (active); in experiment [3], -88% (active); in experiment [4] it was -79.2% (active); in experiment [5], -72.4% (active); in experiment [6] it was -92.3% (active). Also, the growth in experiment [7] was -81.8% (active).
In the case of `CCNC(=O)c1[nH]cc(-c2ccc(OC)cc2)c1-c1cc(OC)cc(OC)c1`, the growth in experiment [1] was 90.2%; in experiment [2] it was 84.3%; in experiment [4], 99.5%; in experiment [5], 82.3%; in experiment [6], 102%; in experiment [7], 89.9%.
Turning to `CCCCc1ccc(Nc2nnc(SCC(=O)NC(=O)NCC)s2)cc1`, the growth in experiment [8] is 128%; in experiment [2], 104%; in experiment [3], 102%; in experiment [4], 101%; in experiment [5], 93.6%; in experiment [6], 105%. For the same molecule, the growth in experiment [7] was 102%.
For the molecule `COC(=O)Nc1ccc(NC(=O)OC)cc1`, the growth is 84.6% in experiment [1]; 101% in experiment [2]; 104% in experiment [3]; 92.1% in experiment [4]; 83.9% in experiment [5]; 106% in experiment [6]. Besides, the growth in experiment [7] is 111%.
Consider `O=C(/C=C\c1ccc(OCCCCCC[P+](c2ccccc2)(c2ccccc2)c2ccccc2)cc1)c1ccc2c(c1)OCCO2`, for which the growth is -16.9% (active) in experiment [1]; -29.8% (active) in experiment [2]; -41.4% (active) in experiment [3]; 5.09% (active) in experiment [4]; -73.1% (active) in experiment [5]; 32.5% in experiment [6]. Moreover, in experiment [7], the growth was -76.4% (active).
`CCCc1cc2c(cc1Br)OCO2`: the growth in experiment [1] was 82.7%; in experiment [2], 110%; in experiment [3] it was 112%; in experiment [4], 95%; in experiment [5] it was 84.5%; in experiment [6], 103%. Besides, the growth in experiment [7] was 113%.
Regarding `COc1ccccc1/C=C1\Oc2cc(OCCCN3CCCC3)ccc2C1=O`, the growth in experiment [1] is 94.8%; in experiment [2], 91.4%; in experiment [3], 73%; in experiment [4], 80%; in experiment [5], 50.9%; in experiment [6] it was 102%. The growth in experiment [7] was 98.3%.
For `Cc1c([N+](=O)[O-])cc(C(C)(C)C)cc1[N+](=O)[O-]`, the growth was 102% in experiment [1]; 107% in experiment [2]; 98.9% in experiment [3]; 92.8% in experiment [4]; 87.3% in experiment [5]; 95.2% in experiment [6]. Besides, the growth in experiment [7] is 102%.
Take `O=C(Nc1cccc(Cl)c1)Oc1c(Br)c(Br)c(Br)c(Br)c1Br`: the growth in experiment [1] was 79.5%; in experiment [2], 99.8%; in experiment [3] it was 102%; in experiment [4], 93.9%; in experiment [5], 80.3%; in experiment [6] it was 94.7%.
In the case of `COc1cccc2cc(-c3cc4ccccc4[nH]3)/c(=N/C(=S)Nc3ccc(C)cc3)oc12`, the growth in experiment [1] was 89.6%; in experiment [2], 85.1%; in experiment [3], 78%; in experiment [4], 74%; in experiment [5], 49.3%; in experiment [6], 99.9%. The growth in experiment [7] was 70.9%.
On to `CCN(CC)S(=O)(=O)c1cccc([N+](=O)[O-])c1`, for which the growth in experiment [1] was 79.1%; in experiment [2] it was 99%; in experiment [3], 100%; in experiment [4], 103%; in experiment [5], 80.7%; in experiment [6] it was 101%. For the same molecule, in experiment [7], the growth was 108%.
